Laboratory results published in the supplement of paper PMC10849652.
Of roughly 8,800 targets only a part is listed; those with a hit were picked by preference. About 0.5% of all pairs of compound and target were hits.

Key:
Experiment in all cases: log2 fold change, soluble protein after heating vs DMSO (PISA); higher = thermal stabilisation; K562 lysate, 10 uM; active = over 0.2 and 3.5 SD of the protein, either way, in both replicates (recomputed)
erlotinib = compound: C#Cc1cccc(Nc2ncnc3cc(OCCOC)c(OCCOC)cc23)c1 [erlotinib]
Procedure, shortened: (§1)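 Soluble protein was defined as the supernatant remaining after 21,000xg for 90 min, following pooling of heated aliquots and adjustment to 0.5% NP-40 at 4°C. Before that, crude K562 extract at 1 mg/mL protein in PBS pH 7.4 with 1 mM MgCl2 was treated with 10 μM compound for 30 min and heated for 3 min across 48°C-58°C. Quantification used TMTpro 16plex LC-MS/MS with channel sums equalised, and values are log-two fold changes in thermal stability relative to solvent controls from duplicates.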

[1] = compound: C/C(=N\NC(=O)C1=CC(=CC=C1)S(=O)(=O)N2CCOCC2)/C3=C(C=CC(=C3)Cl)O
Procedure, shortened: as §1

[2] = compound: C1=CC(=CC=C1C2=NC3=C(N2)C=C(C=C3)C(=O)N)OC4=CC=C(C=C4)Cl
Procedure, shortened: as §1

[3] = compound: C1=CC2=C(C=CC(=C2)/C=C\3/C(=O)NC(=NCC4=CC=CS4)S3)N=C1
Procedure, shortened: as §1

[4] = compound: C1=CC2=NC=CN=C2C=C1/C=C/3\C(=O)NC(=O)S3
Procedure, shortened: as §1

[5] = compound: C1=CC=C(C=C1)C2=NC(=C(N2)C3=CC=NC=C3)C4=CC(=C(C=C4)Cl)O
Procedure, shortened: as §1

[6] = compound: C1=CC=C2C(=C1)C3=NNC4=CC=CC(=C43)C2=O
Procedure, shortened: as §1

[7] = compound: C1CCN(C1)C(=O)NC2=CC=CC(=C2)NC3=NC=C(C(=N3)NCCC4=CN=CN4)Br
Procedure, shortened: as §1

[8] = compound: C1CN(CCC1(CC2=CC=C(C=C2)Cl)N)C3=NC=NC4=C3C=CN4
Procedure, shortened: as §1

IRAK-1-4 Inhibitor I = compound: C1COCCN1CCN2C3=CC=CC=C3N=C2NC(=O)C4=CC(=CC=C4)[N+](=O)[O-] [IRAK-1-4 Inhibitor I]
Procedure, shortened: as §1

Measured: log2 fold change

ACTBL2 (UniProt Q562R1)
inactive: erlotinib -0.037 | [1] -0.163 | [2] 0.02 | [3] 0.043 | [4] 0.118 | [5] 0.004 | [6] 0.024 | [7] 0.064 | [8] 0.109 | IRAK-1-4 Inhibitor I -0.006

ACACB (UniProt O00763)
UniProt O00763, sequence (O00763 whole entry, looked up): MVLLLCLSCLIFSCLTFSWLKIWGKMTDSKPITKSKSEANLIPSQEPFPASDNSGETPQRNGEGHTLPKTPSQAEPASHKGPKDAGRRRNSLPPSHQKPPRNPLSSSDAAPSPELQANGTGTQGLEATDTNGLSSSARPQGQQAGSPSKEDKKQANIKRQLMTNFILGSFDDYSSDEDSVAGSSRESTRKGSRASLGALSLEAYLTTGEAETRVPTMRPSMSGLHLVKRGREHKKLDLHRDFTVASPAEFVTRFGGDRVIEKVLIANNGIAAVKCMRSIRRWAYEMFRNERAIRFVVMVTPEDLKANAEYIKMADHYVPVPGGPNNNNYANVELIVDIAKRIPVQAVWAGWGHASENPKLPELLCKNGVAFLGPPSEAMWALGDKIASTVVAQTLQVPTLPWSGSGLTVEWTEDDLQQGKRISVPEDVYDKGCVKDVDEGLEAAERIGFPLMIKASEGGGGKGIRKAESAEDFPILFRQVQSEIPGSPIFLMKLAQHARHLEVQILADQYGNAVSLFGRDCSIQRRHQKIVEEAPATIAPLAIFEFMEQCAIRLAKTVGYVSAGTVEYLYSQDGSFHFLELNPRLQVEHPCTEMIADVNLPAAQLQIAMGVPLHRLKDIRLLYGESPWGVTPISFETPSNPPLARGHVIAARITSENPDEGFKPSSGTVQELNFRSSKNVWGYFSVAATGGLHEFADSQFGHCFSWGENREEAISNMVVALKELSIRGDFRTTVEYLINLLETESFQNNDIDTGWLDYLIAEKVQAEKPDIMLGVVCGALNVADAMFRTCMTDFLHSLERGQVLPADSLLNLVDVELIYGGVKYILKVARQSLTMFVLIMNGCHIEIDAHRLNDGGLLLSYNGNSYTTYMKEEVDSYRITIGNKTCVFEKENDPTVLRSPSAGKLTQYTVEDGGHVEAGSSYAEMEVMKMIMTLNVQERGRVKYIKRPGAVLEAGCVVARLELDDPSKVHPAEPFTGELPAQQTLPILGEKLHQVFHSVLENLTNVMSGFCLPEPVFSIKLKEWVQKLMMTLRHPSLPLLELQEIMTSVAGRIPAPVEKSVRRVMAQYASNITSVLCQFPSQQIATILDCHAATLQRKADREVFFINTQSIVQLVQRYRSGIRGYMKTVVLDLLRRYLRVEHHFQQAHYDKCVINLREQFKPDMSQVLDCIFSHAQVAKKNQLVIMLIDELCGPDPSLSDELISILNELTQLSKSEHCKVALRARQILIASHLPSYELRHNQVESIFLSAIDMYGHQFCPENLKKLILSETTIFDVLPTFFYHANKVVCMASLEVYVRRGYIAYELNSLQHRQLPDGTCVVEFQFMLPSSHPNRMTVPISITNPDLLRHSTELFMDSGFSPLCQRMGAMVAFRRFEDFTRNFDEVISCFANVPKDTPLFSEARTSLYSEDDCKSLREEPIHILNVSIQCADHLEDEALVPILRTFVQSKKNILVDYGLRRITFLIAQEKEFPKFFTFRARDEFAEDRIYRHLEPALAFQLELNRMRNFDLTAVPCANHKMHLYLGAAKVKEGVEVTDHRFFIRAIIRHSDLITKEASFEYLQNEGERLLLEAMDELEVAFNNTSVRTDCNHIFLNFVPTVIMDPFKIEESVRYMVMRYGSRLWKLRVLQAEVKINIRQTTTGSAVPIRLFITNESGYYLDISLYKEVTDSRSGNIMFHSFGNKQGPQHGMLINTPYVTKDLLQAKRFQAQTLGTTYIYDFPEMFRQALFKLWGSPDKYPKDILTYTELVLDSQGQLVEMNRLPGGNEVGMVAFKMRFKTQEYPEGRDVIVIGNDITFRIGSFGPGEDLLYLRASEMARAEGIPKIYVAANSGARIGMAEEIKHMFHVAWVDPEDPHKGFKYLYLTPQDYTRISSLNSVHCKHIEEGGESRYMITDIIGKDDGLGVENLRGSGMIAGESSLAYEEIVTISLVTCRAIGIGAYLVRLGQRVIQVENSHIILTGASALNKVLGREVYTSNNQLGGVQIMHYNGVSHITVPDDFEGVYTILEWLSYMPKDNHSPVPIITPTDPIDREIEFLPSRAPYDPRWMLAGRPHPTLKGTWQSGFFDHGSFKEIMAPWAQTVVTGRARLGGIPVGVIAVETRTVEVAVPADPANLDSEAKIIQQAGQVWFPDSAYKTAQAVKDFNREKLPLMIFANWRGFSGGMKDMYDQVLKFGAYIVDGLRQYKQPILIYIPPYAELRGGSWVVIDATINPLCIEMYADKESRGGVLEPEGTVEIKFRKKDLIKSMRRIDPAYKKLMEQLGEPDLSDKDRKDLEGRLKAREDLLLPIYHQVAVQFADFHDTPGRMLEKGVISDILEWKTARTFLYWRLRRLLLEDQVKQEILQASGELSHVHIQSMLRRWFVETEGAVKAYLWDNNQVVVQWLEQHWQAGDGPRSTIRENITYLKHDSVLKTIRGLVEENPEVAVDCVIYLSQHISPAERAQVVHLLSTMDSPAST
inactive: erlotinib 0.042 | [1] 0.097 | [2] -0.025 | [3] 0.018 | [4] -0.02 | [5] -0.01 | [6] -0.008 | [7] -0.005 | [8] 0.015 | IRAK-1-4 Inhibitor I 0.025

ARAF (UniProt P10398)
inactive: erlotinib -0.002 | [1] -0.129 | [2] -0.018 | [3] 0.014 | [4] -0.046 | [5] 0.067 | [6] 0.03 | [7] 0.012 | [8] -0.049 | IRAK-1-4 Inhibitor I -0.02

ARMCX3 (UniProt Q9UH62)
inactive: erlotinib 0.023 | [1] -0.02 | [2] -0.005 | [3] 0.009 | [4] 0.033 | [5] -0.005 | [6] -0.043 | [7] -0.016 | [8] 0.064 | IRAK-1-4 Inhibitor I 0.03

ACBD6 (UniProt Q9BR61)
inactive: erlotinib 0.013 | [1] -0.059 | [2] 0.029 | [3] 0.024 | [4] -0.032 | [5] -0.014 | [6] -0.075 | [7] -0.044 | [8] -0.01 | IRAK-1-4 Inhibitor I 0.019

ABCD3 (UniProt P28288)
UniProt P28288, sequence (P28288 whole entry, looked up): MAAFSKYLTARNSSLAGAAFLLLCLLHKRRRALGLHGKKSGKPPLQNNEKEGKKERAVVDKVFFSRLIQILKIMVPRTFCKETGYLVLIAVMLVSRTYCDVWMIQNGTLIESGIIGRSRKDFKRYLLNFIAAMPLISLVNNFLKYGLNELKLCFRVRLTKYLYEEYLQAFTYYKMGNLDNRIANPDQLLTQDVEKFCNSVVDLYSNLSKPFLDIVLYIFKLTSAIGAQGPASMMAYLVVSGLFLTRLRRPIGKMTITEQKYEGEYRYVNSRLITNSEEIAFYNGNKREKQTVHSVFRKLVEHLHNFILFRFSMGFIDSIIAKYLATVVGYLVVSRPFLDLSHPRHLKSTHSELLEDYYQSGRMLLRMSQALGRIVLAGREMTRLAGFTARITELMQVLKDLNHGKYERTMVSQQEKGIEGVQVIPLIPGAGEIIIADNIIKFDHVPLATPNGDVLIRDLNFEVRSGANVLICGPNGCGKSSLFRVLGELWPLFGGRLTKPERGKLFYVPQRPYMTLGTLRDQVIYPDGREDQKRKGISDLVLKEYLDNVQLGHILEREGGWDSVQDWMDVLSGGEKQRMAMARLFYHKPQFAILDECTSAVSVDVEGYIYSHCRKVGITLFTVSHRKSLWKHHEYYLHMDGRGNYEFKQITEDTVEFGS
inactive: erlotinib -0.1 | [2] 0.217 | [3] -0.051 | [4] -0.055 | [5] -0.075 | [6] -0.031 | [7] -0.084 | [8] 0.044 | IRAK-1-4 Inhibitor I -0.003
active: [1] 0.556

ABCC5 (UniProt O15440)
inactive: erlotinib 0.059 | [1] -0.581 | [2] 0.057 | [3] -0.028 | [4] -0.127 | [5] -0.112 | [6] -0.248 | [7] -0.038 | [8] 0.072 | IRAK-1-4 Inhibitor I -0.067

ALDH5A1 isoform 2 (UniProt P51649)
UniProt P51649, sequence (P51649 whole entry, looked up): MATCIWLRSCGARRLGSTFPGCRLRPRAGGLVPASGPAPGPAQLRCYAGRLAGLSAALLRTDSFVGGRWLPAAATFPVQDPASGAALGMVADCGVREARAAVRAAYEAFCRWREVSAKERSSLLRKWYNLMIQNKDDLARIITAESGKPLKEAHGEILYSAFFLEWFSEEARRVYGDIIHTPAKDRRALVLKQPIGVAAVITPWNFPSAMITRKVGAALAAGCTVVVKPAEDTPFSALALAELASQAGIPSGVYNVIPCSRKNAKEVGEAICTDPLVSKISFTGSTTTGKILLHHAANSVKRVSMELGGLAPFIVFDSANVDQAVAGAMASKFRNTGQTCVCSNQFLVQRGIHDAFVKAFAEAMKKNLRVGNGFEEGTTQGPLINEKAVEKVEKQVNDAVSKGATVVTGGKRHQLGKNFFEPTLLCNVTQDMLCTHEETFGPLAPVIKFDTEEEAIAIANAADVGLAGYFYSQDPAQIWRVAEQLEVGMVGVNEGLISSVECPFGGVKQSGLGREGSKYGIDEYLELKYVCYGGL
inactive: erlotinib -0.005 | [1] 0.045 | [2] 0.024 | [3] -0.009 | [4] 0.006 | [5] 0.013 | [6] -0.026 | [7] -0.013 | [8] -0.002 | IRAK-1-4 Inhibitor I -0.012

ARHGEF1 (UniProt M0QZR4)
inactive: erlotinib 0.018 | [1] 0.024 | [2] -0.023 | [3] 0.002 | [4] 0.027 | [5] 0.001 | [6] -0.041 | [7] -0.004 | [8] -0.022 | IRAK-1-4 Inhibitor I -0.031

AMD1 (UniProt P17707)
inactive: erlotinib 0.019 | [1] 0.011 | [2] -0.091 | [3] -0.075 | [4] 0.055 | [5] 0.061 | [6] 0.011 | [7] 0.114 | [8] -0.156 | IRAK-1-4 Inhibitor I -0.036

AGTPBP1 (UniProt Q9UPW5)
inactive: erlotinib -0.033 | [1] -0.084 | [2] 0.027 | [3] -0.029 | [4] 0.042 | [5] -0.053 | [6] -0.039 | [7] -0.017 | [8] 0.005 | IRAK-1-4 Inhibitor I 0.022

AHCYL1 (UniProt O43865)
UniProt O43865, sequence (O43865 whole entry, looked up): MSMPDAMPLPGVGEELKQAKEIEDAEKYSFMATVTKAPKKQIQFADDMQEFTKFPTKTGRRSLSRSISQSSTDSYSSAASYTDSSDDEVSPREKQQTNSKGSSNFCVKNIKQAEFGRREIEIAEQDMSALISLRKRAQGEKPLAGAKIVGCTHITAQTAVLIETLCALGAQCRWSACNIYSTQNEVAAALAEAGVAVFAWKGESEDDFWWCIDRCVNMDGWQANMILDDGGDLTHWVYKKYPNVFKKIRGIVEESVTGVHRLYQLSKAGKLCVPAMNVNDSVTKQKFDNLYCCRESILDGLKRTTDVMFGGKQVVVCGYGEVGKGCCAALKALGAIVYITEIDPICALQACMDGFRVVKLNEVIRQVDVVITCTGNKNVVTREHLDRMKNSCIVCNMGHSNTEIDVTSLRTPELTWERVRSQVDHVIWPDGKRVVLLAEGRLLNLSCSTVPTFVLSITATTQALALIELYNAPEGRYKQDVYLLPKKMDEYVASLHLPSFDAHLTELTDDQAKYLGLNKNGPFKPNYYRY
inactive: erlotinib -0.015 | [1] 0.018 | [2] -0.034 | [3] -0.009 | [4] -0.006 | [5] 0.008 | [6] -0.073 | [7] -0.024 | [8] 0.009 | IRAK-1-4 Inhibitor I 0.007

ADAMTS5 (UniProt Q9UNA0)
UniProt Q9UNA0, sequence (Q9UNA0 whole entry, looked up): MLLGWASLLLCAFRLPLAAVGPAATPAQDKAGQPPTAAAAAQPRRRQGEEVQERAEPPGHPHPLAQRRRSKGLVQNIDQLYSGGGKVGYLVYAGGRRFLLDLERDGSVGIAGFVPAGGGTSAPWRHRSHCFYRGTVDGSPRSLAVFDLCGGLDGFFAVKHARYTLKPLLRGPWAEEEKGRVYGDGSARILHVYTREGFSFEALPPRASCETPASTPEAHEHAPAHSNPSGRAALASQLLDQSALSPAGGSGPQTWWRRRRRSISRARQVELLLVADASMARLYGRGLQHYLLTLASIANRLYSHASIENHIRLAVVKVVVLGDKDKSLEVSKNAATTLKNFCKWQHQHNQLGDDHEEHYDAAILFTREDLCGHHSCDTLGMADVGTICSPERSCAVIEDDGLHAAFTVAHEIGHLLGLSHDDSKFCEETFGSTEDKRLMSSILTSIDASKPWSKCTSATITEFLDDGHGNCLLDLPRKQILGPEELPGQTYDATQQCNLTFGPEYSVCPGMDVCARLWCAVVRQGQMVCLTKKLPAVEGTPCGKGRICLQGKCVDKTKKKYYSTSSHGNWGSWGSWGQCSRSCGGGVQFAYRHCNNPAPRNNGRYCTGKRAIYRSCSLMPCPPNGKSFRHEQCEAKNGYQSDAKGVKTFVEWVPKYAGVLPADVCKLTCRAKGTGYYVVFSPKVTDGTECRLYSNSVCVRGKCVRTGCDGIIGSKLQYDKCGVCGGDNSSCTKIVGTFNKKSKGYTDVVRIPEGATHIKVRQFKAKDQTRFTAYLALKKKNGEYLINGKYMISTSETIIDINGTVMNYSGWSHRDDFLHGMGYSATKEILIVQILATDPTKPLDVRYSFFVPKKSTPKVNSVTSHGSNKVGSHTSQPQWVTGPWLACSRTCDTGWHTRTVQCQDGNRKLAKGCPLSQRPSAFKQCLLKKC
inactive: erlotinib 0.027 | [1] 0.004 | [2] 0.044 | [3] -0.05 | [4] -0.046 | [5] 0.049 | [6] -0.001 | [7] 0.058 | [8] 0.073 | IRAK-1-4 Inhibitor I 0.123

AMDHD2 isoform 3 (UniProt Q9Y303)
inactive: erlotinib -0.013 | [1] -0.045 | [2] 0.06 | [3] -0.038 | [4] 0.028 | [5] -0.01 | [6] -0.003 | [7] 0.022 | [8] 0.044 | IRAK-1-4 Inhibitor I 0.018

ADD1 isoform 4 (UniProt P35611)
inactive: erlotinib -0.016 | [1] -0.059 | [2] 0.011 | [3] 0.089 | [4] -0.088 | [5] -0.081 | [6] -0.025 | [7] 0.028 | [8] -0.009 | IRAK-1-4 Inhibitor I 0.093
